# Test results: PubChem BioAssay (NCI)
# The panel holds about 83,000 compounds, 20% with a hit somewhere; the sample as a whole holds those more often.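 For each line, cells grew in 96-well plates with the test compound present at a single concentration for 48 hours.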 Unmarked numbers belong to inactive results. The source made the active and inactive calls.
# Tested on: M14 melanoma
# Test: NCI-60 one-dose screen, 48 h (100 = growth as untreated, 0 = no growth, -100 = all killed)
# Settings: 10 µM unless noted
# Description: Growth inhibition of the M14 human tumor cell line is measured as a screen for anti-cancer activity. Cells are grown in 96 well plates and exposed to the test compound for 48 hours. Compounds are tested at a single concentration, which is 10^-5 M for most compounds. The reported endpoint is percent growth (GI% or GIPRCNT), where numbers from 0 - 100% represent growth inhibition, and numbers from -100% - 0 represent cell death. For example, a value of 40 represents 60% growth inhibition. A value of 0 means no net growth occurred over the course of the experiment. A value of -40 indicates 40% of cells at the beginning of the experiment died by the end of the experiment. A value of -100 means all cells are dead at the end of the experiment.
# NCI-60 Human Tumor Cell Lines Screen was performed using the standard one-dose NCI protocol, which is described in more detail at https://dtp.cancer.gov/discovery_development/nci-60/default.htm.
# Compounds with GIPRCNT values below 10 were considered active. Activity score was based on GIPRCNT using the following formula: […]
# Score is 0 for GIPRCNT values of 100 or above, 50 for GIPRCNT values of 0, and 100 for GIPRCNT values of -100.
row,Structure (SMILES),growth
1,OCC1OC(n2ccc3c2ncn2ncnc32)C(O)C1O (stereo not given),51.3%
2,OC(CCN1CCCCC1)(c1ccccc1)c1ccccc1,99.2%
3,CC(CO)(CO)C(=O)O,103%
4,CCOP(=O)(NC(c1ccccc1)c1ccccc1)OCC,105%
5,O=C(O)Cc1cccc2ccccc12,103%
6,CCOC(=O)C(=O)CC(=O)c1ccccc1,97.1%
7,Nc1ccc2c(c1)Cc1cc(N)c(N)cc1-2,102%
8,c1cc(CNCCNCc2ccncc2)ccn1,109%
9,C#CC(O)c1ccccc1 (stereo not given),101%
10,CCCCCCCCNC(=O)C(C)C,95.5%
11,CC1CN(CCO)CC(C)O1 (stereo not given),108%
12,CCOC(=O)CNC,104%
13,CN1CCCN(C(c2ccccc2)c2ccc(Br)cc2)CC1 (stereo not given),-8.62% (active)
14,COc1cc(OC)c2cc(C(=O)c3ccc(C#N)cc3)c(=O)oc2c1,105%
15,CCOC(=O)/C(O)=C(\C=N\C(=S)Nc1ccc(Cl)c(Cl)c1)C(=O)OCC,93.2%
16,CCOC(=O)c1ccc(Nc2sc(C(=O)c3ccc(Br)cc3)c(N)c2C#N)cc1,29.4%
17,C1=NCCc2ccccc21,94.2%
18,COc1ccc(NNS(=O)(=O)O)cc1,92.5%
19,COc1cccc2c1Cc1ccccc1-2,102%
20,C=COC(=O)CCOCC(CC)CCCC (stereo not given),99.9%

row,Structure (SMILES),growth
1,FC(F)(F)c1cc(NC2=NCCN=C(Nc3cc(C(F)(F)F)cc(C(F)(F)F)c3)SS2)cc(C(F)(F)F)c1,82.1%
2,CC(C)OCC(CCl)OC(=O)Nc1ccccc1 (stereo not given),107%
3,CC1(C)OC(=O)CC1=O,93.9%
4,Nc1nc(Cl)cc(Cl)n1,96.4%
5,Cc1ccccc1CC(N)C(=O)O (stereo not given),100%
6,C=C(c1ccc(N(C)C)cc1)c1ccc(N(C)C)cc1,-47.2% (active)
7,Nc1ccc(F)c(Cl)c1F,97.2%
8,C[n+]1cc2cc3c(cc2c2ccccc21)OCO3,81.4%
9,COc1cc(-c2ccc(NC(=O)CC(C)=O)c(OC)c2)ccc1NC(=O)CC(C)=O,104%
10,CCN(CC)CCN1CNC(=S)NC1,102%
11,C=CCOc1ccc(Cl)cc1Cl,101%
12,N#Cc1ccc2nc[nH]c2c1,107%
13,CC(=O)c1cc(O)ccc1O,101%
14,Cc1ccnc(Nc2nc3ccccc3[nH]2)n1,97%
15,CCNC(=O)OCCc1c2ccccc2nc2ccccc12,120%
16,CCCCN(C(=O)CC)c1ccccc1,91.8%
17,O=C1C=C[C@H](O)[C@@]2(CO)O[C@@H]12,85.9%
18,CN1CCCN(C(c2ccccc2)c2ccc(Cl)cc2)CC1 (stereo not given),91.1%
19,CCOS(=O)(=O)c1ccc([N+](=O)[O-])cc1,105%
20,Oc1cc(O)c2c(c1)O[C@H](c1ccc(O)c(O)c1)[C@@H](O)C2,112%
